Reference: PubChem BioAssay (NCI)
About 79,000 compounds went through this panel and 15% of them were active in at least one assay; those are over-represented in the sample as a whole. The source made the active and inactive calls. Rule as the data show it: active = growth inhibition above about 70%; inactive = the rest.

Assay: NCI Yeast Anticancer Drug Screen. Data for the wt2 strain (AID 169);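 also: 0% = growth of vehicle-treated yeast cultures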
Details: S. cerevisiae wt2 strain growth inhibition, active compounds read high
Method: Growth inhibition of yeast strains with defined genetic alterations is measured as a screen for potential anti-cancer activity. Selected strains with alterations in DNA damage repair or cell cycle control were exposed to compounds and growth inhibition was measured relative to vehicle treated controls. The strain used in this assay is wt2

Measured: growth inhibition

CCC(C)(C)c1ccc(Oc2ccccc2)c(N)c1
active: at 11.0 µM 97% | at 33.0 µM 99% | at 100.0 µM 99%
inactive: at 1.2 µM -17% | at 3.7 µM 0%

Nc1ccc2c(c1)C(=O)c1c(F)cccc1-2
inactive: at 1.2 µM -1% | at 3.7 µM 0% | at 11.0 µM 0% | at 33.0 µM 4% | at 100.0 µM 64%

ClCCCOc1c(Cl)cc(Cl)cc1Cl
inactive: at 1.2 µM -7% | at 3.7 µM 1% | at 11.0 µM -7% | at 33.0 µM -2% | at 100.0 µM -8%

CC(C)C(c1ccccc1)c1ccccc1
inactive: at 1.2 µM -2% | at 3.7 µM -2% | at 11.0 µM -1% | at 33.0 µM 1% | at 100.0 µM 56%

COc1cc2c(cc1O)[C@H](C)C(c1ccccc1OC)O2 (stereo not given in full)
inactive: at 1.2 µM -26% | at 3.7 µM -32% | at 11.0 µM -26% | at 33.0 µM -4%
active: at 100.0 µM 96%

O=C(Cc1ccccc1)NNc1nc(NNC(=O)c2ccncc2)nc(Nc2ccc([N+](=O)[O-])cc2)n1
inactive: at 1.2 µM -3% | at 3.7 µM 10% | at 11.0 µM 41% | at 33.0 µM 57% | at 100.0 µM 61%

O=C(CCCN1CCC(Nc2ccc(F)cc2)(c2nnnn2C2CCCCC2)CC1)c1ccc(F)cc1
active: at 100.0 µM 99%
inactive: at 1.2 µM -6% | at 3.7 µM -6% | at 11.0 µM -9% | at 33.0 µM -1%

Oc1ccc(C2(c3ccc(O)cc3)CCCC2)cc1
inactive: at 1.2 µM -54% | at 3.7 µM -30% | at 11.0 µM -18%
active: at 33.0 µM 98% | at 100.0 µM 98%
